28 molecules from PubChem BioAssay AID488864 (Broad Institute, 2010) can be followed below.

Entries with a potency or affinity are not part of this list. Unmarked numbers belong to inactive results.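 Rule for the calls: active = ATP signal reduced by compound, with fitted active dose under ten times the top valid tested dose; inactive = the rest, compounds that increase ATP levels included.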

The experiment can be described thus: cellular ATP toxicity in rat beta cells – cell-based, CellTiter-Glo luminescence, INS-1E, dry powder, cytotoxicity control for beta-cell cytokine protection project, dose response (AID 488864). As to conditions: INS-1E rat beta cells, 48 h, no cytokines; series mostly up to 26 µM; activity change, negative = ATP decrease: at the top concentration. On the technique in general: In ATP-based viability assays light output follows the ATP content of the culture.
Turning to `COc1ccc(S(=O)(=O)N(C)C[C@@H]2Oc3c(NC(=O)Nc4cccc5ccccc45)cccc3C(=O)N([C@@H](C)CO)C[C@H]2C)cc1`, the “activity change, negative = ATP decrease” value was 11.3%.

In the case of `C[C@@H]1CN([C@@H](C)CO)C(=O)c2cccc(NC(=O)Nc3ccc(F)cc3)c2O[C@H]1CN(C)S(=O)(=O)c1ccc(F)cc1`, the “activity change, negative = ATP decrease” value was 5.77%.

Take `Cc1ccc(S(=O)(=O)N(C)C[C@@H]2Oc3c(NC(=O)Nc4ccccc4)cccc3C(=O)N([C@H](C)CO)C[C@H]2C)cc1`: the “activity change, negative = ATP decrease” value is 0.0817%.

Consider `Cc1ccc(S(=O)(=O)N(C)C[C@H]2Oc3c(NC(=O)Nc4cccc5ccccc45)cccc3C(=O)N([C@@H](C)CO)C[C@@H]2C)cc1`, for which the “activity change, negative = ATP decrease” value is 3.34% [at 12 µM].

For the molecule `C[C@@H]1CN([C@@H](C)CO)C(=O)c2cccc(NC(=O)Nc3cccc4ccccc34)c2O[C@H]1CN(C)C(=O)Nc1ccc2c(c1)OCO2`, the “activity change, negative = ATP decrease” value is -3.25%.

Regarding `C[C@@H]1CN([C@@H](C)CO)C(=O)c2cccc(NC(=O)Nc3cccc4ccccc34)c2O[C@H]1CN(C)S(=O)(=O)c1ccc2c(c1)oc(=O)n2C`, the “activity change, negative = ATP decrease” value is 2.94%.

Turning to `C[C@@H]1CN([C@@H](C)CO)C(=O)c2cccc(NC(=O)Nc3ccccc3)c2O[C@H]1CN(C)S(=O)(=O)c1ccc(F)cc1`, the “activity change, negative = ATP decrease” value was -0.503%.

As for `Cc1ccc(S(=O)(=O)N(C)C[C@@H]2Oc3c(NC(=O)Nc4ccc(F)cc4)cccc3C(=O)N([C@@H](C)CO)C[C@H]2C)cc1`, the “activity change, negative = ATP decrease” value is 3.29%.

`COc1ccc(S(=O)(=O)N(C)C[C@@H]2Oc3c(NC(=O)Nc4cccc5ccccc45)cccc3C(=O)N([C@@H](C)CO)C[C@H]2C)cc1Cl`: the “activity change, negative = ATP decrease” value was 15.4%.

As for `COc1ccc(S(=O)(=O)N(C)C[C@H]2Oc3c(NC(=O)Nc4cccc5ccccc45)cccc3C(=O)N([C@@H](C)CO)C[C@@H]2C)cc1`, the “activity change, negative = ATP decrease” value is 9.1%.

In the case of `C[C@@H]1CN([C@@H](C)CO)C(=O)c2cccc(NC(=O)Nc3cccc4ccccc34)c2O[C@H]1CN(C)C(=O)NC1CCCCC1`, the “activity change, negative = ATP decrease” value is -14.9%.

Consider `Cc1ccc(S(=O)(=O)N(C)C[C@@H]2Oc3c(NC(=O)Nc4cccc5ccccc45)cccc3C(=O)N([C@@H](C)CO)C[C@H]2C)cc1`, for which the “activity change, negative = ATP decrease” value is 5.11%.

Consider `N#Cc1ccc2cc(Br)c(C(F)(F)P(=O)(O)O)cc2c1`, for which the “activity change, negative = ATP decrease” value is -3.66%.

On to `C[C@@H]1CN([C@@H](C)CO)C(=O)c2cccc(NC(=O)Nc3cccc4ccccc34)c2O[C@H]1CN(C)S(=O)(=O)c1ccc2c(c1)OCCCO2`, for which the “activity change, negative = ATP decrease” value was 7.84%.

Turning to `COc1ccc(S(=O)(=O)N(C)C[C@@H]2Oc3c(cccc3N(C)C)C(=O)N([C@@H](C)CO)C[C@H]2C)cc1`, the “activity change, negative = ATP decrease” value is 5.31% [at 23.5 µM].

As for `COc1ccc(S(=O)(=O)N(C)C[C@@H]2Oc3c(NC(=O)Nc4ccc(F)cc4)cccc3C(=O)N([C@@H](C)CO)C[C@H]2C)cc1`, the “activity change, negative = ATP decrease” value was 5.46% [at 23.5 µM].

As for `COc1ccc(S(=O)(=O)N(C)C[C@@H]2Oc3c(NC(=O)Nc4cccc5ccccc45)cccc3C(=O)N(C(C)C)C[C@H]2C)cc1`, the “activity change, negative = ATP decrease” value was 0.128%.

Take `COc1ccc(S(=O)(=O)N(C)C[C@@H]2Oc3c(NC(=O)Nc4cccc5ccccc45)cccc3C(=O)N([C@H](C)CO)C[C@H]2C)cc1`: the “activity change, negative = ATP decrease” value was 13.1% [at 23.5 µM].

`COc1ccc(S(=O)(=O)N(C)C[C@H]2Oc3c(NC(=O)Nc4cccc5ccccc45)cccc3C(=O)N([C@H](C)CO)C[C@H]2C)cc1`: the “activity change, negative = ATP decrease” value was 5.53%.

In the case of `COc1ccc(S(=O)(=O)N(C)C[C@@H]2Oc3c(NC(=O)Nc4ccc(F)cc4)cccc3C(=O)N([C@H](C)CO)C[C@H]2C)cc1`, the “activity change, negative = ATP decrease” value is 1.45%.

As for `COc1ccc(S(=O)(=O)N(C)C[C@@H]2Oc3c(NS(=O)(=O)c4ccc(F)cc4)cccc3C(=O)N([C@@H](C)CO)C[C@H]2C)cc1`, the “activity change, negative = ATP decrease” value is 0.223%.

As to `COc1ccccc1S(=O)(=O)N(C)C[C@@H]1Oc2c(NC(=O)Nc3cccc4ccccc34)cccc2C(=O)N([C@@H](C)CO)C[C@H]1C`, the “activity change, negative = ATP decrease” value is 10%.

`COc1ccc(S(=O)(=O)N(C)C[C@@H]2Oc3c(NC(=O)Nc4cccc5ccccc45)cccc3C(=O)N([C@@H](C)CO)C[C@H]2C)cc1C`: the “activity change, negative = ATP decrease” value was 12%.

Consider `CNC[C@@H]1Oc2c(NC(=O)Nc3cccc4ccccc34)cccc2C(=O)N([C@@H](C)CO)C[C@H]1C`, for which the “activity change, negative = ATP decrease” value is -0.69%.

As to `COc1ccc(S(=O)(=O)N(C)C[C@@H]2Oc3c(NC(=O)Nc4ccc5c(c4)OCO5)cccc3C(=O)N([C@@H](C)CO)C[C@H]2C)cc1`, the “activity change, negative = ATP decrease” value is 9.54%.

`COc1ccc(S(=O)(=O)N(C)C[C@@H]2Oc3c(NC(=O)C4CC4)cccc3C(=O)N([C@@H](C)CO)C[C@H]2C)cc1`: the “activity change, negative = ATP decrease” value was 1.69% [at 23.5 µM].

As to `COc1ccc(S(=O)(=O)N(C)C[C@H]2Oc3c(NC(=O)Nc4cccc5ccccc45)cccc3C(=O)N([C@H](C)CO)C[C@@H]2C)cc1`, the “activity change, negative = ATP decrease” value is 2.53%.

On to `COc1ccc(NC(=O)Nc2cccc3c2O[C@@H](CN(C)S(=O)(=O)c2ccc(OC)cc2)[C@H](C)CN([C@@H](C)CO)C3=O)cc1`, for which the “activity change, negative = ATP decrease” value was 4.11%.
